Values joined by “and” are separate entries in the source; they are usually repeats but may differ in a detail not shown here. Equal values may be shown once. Inconclusive results are not listed. Values without a mark were called inactive. Active and inactive are the calls of the source. The call rests on the fitted dose curve; in most records, active means well fitted cell-killing curve with a large enough effect in the repeat runs; inconclusive means weak or mixed curves, or effect the other way; inactive means no such curve, though single readings can be large or run the other way.
Experiment: qHTS assay to identify small molecule antagonists of the thyroid receptor (TR) signaling pathway - cell viability counter screen (AID 743064); further: nearly all actives have a fitted effect of over 50% in size
Details: GH3.TRE-Luc viability, CellTiter-Fluor, 24 h; series mostly up to 70.3 µM; activity change, negative = cytotoxic: at the top concentration
Excerpt: National Center for Advancing Translational Sciences [NCATS]
NIH Chemical Genomics Center [NCGC]
U.S. Environmental Protection Agency [EPA]
National Institutes of Environmental Health Sciences [NIEHS]
National Toxicology Program [NTP]
U.S. Food and Drug Administration [FDA]
Thyroid receptor (TR), a nuclear hormone receptor, plays an important role in development, proliferation, differentiation, metabolism, brain function, and cardiovascular system. […] To profile the Tox21 10K compound library in TR signaling, a cell-based GH3-TRE-Luc assay (GH3.TRE-Luc cell line, developed by the laboratory of Dr. Albertinka J. Murk, Wageningen University) was used to measure the inhibition of TR. GH3 (rat pituitary tumor) cells stably expressing a TR activity sensor consisting of two TR response elements and a luciferase reporter gene. The cytotoxicity of the Tox21 compound library against the GH3.TRE-Luc cell line was tested in parallel by measuring the cell viability using CellTiter-Fluor assay (Promega, Madison, WI) in the same wells.
Tox21 Assay Protocol Summary:
GH3.TRE-Luc cells were dispensed at 1500 cells/4 uL/well into 1536-well white solid bottom plates using a Multidrop Combi dispenser (Thermo Fisher Scientific Inc., Waltham, MA). After the assay plates were incubated at 37 C for 4 hours, 23 nL of library compound or DMSO controls was transferred to the assay plates by a pintool station (Kalypsys, San Diego, CA), followed by addition of 1 ul of T3 (1 nM, final concentration in the wells) to stimulate TR transactivation. The assay plates were incubated at 37 C for 23.5 h, and then 1 uL of CellTiter-Fluor reagent (Promega, Madision, WI) of measuring cytotoxicity was added to each well using a Bioraptr Flying Reagent Dispenser (FRD) workstation (Beckman Coulter, Indianapolis, IN, USA). The plates were incubated at 37C and 5% CO2 for additional 30 min, and fluorescence intensity was measured by a ViewLux plate reader (PerkinElmer, Shelton, CT).
On the % scale 0 is the no-effect control and ±100 the full control effect; potency means the concentration at half of the fitted maximal effect.

Compound	activity change, negative = cytotoxic	Potency
Cc1ccc(S)cc1	0.292%	
CCc1cccc(N(C)C(N)=Nc2cccc3ccccc23)c1		18.8 µM (active)
CCCCC(CC)C(=O)OCCOCCOCCOCCOC(=O)C(CC)CCCC (stereo not given)	-9.35%	
CCNC(=O)N1CCN(CCCC(c2ccc(F)cc2)c2ccc(F)cc2)CC1		21.1 µM (active)
Cc1ccnc2ccccc12	7.57%	
CC[C@H](NC(=O)c1cc(F)ccc1NS(=O)(=O)c1cccc2cccnc12)c1ccccc1	-8.05%	
CC1(C)C(=O)N(Br)C(=O)N1Cl	-10.7%	
C=CC(=C)CCCC(C)(C)OC(C)=O	3.22%	
Cc1oc(C)c(C(=O)Nc2ccccc2)c1C	-0.876%	
CCCCCCCCCCOS(=O)(=O)O	7.98%	
OCC1CC=CCC1 (stereo not given)	16.6%	
CCN(CC)CCNC(=O)c1ccc(NC(C)=O)cc1	14.1%	
Cc1c(C(=O)NN2CCCCC2)nn(-c2ccc(Cl)cc2Cl)c1-c1ccc(Cl)cc1		16.8 µM (active)
NC(=O)Nc1ccc(Cl)c(Cl)c1	-25.1%	
CCc1nn(CCCN2CCN(c3cccc(Cl)c3)CC2)c(=O)n1CCOc1ccccc1		10.6 µM (active) and 26.6 µM (active)
CC(C)OCC1CO1 (stereo not given)	-1.28%	
COc1ccccc1N=Nc1c(S(=O)(=O)O)cc2cc(S(=O)(=O)O)cc(NC(C)=O)c2c1O		32.3 µM (active)
Nc1nccs1		inactive
CO[C@H]1C=CO[C@@]2(C)Oc3c(C)c(O)c4c(O)c(c5c(c4c3C2=O)=NC2(CCN(CC(C)C)CC2)N=5)NC(=O)/C(C)=C\C=C/[C@H](C)[C@H](O)[C@@H](C)[C@@H](O)[C@@H](C)[C@H](OC(C)=O)[C@@H]1C		29.8 µM (active)
Cc1cc(O)c(C(C)C)cc1Cl	11.6%	

Compound	activity change, negative = cytotoxic	Potency
CN(C)C(=O)Nc1ccc(Oc2ccc(Cl)cc2)cc1	-18%	
O=C(N/N=C/c1ccc([N+](=O)[O-])o1)c1ccc(O)cc1	-25.7% [at 32.5 µM]	
CCC(Cc1ccccc1)(C(=O)c1ccc(N2CCOCC2)cc1)N(C)C (stereo not given)	-1.95%	
COCC(O)CO (stereo not given)	-3.55% [at 95 µM]	
Cc1cc(O)c2c(O)c3c(O)cccc3cc2c1	-22.6%	
COCCOC	-0.141%	
Oc1cc(O)c(Cl)cc1Cl	15.7% [at 95 µM]	
Cc1cc2nc3ccc(=[N+](C)C)cc-3sc2cc1N		26.6 µM (active)
C/C=C(\C)C(=O)OCCC(C)CCC=C(C)C (stereo not given)	7.72%	
CCCOC(=O)c1ccc(C(=O)OCCC)nc1	25.5%	
c1cnc2c(n1)CCCC2	0.933%	
Cc1cc(OI)c(C(C)C)cc1-c1cc(C(C)C)c(OI)cc1C	9.64%	
NC(=O)N(O)[C@@H]1COc2cc(OCc3ccccc3)ccc21	4.03%	
CN1CCN(c2c(F)cc3c(=O)c(C(=O)O)cn4c3c2OCN4C)CC1	19.4%	
CC#N	10.1% [at 95 µM]	
CC1=CC(=O)CC(C)(C)C1(O)/C=C/C(C)=C\C(=O)O (stereo not given)	15.5%	
CC(C)=CC=O	0% [at 95 µM]	
[O]=[Bi]	1.51% [at 8.44 µM]	
CC1=C(/C=C/C(C)=C\C=C\C(C)=C\C(=O)O)C(C)(C)CCC1	-13.7%	
O=C(CCCCCCCCC#CI)Oc1ccccc1	-22.2%	

Reference: PubChem BioAssay (Tox21)
